According to PubChem BioAssay (NCATS):
Several values for one entry are separate records, joined by “and”; a condition that tells them apart may be missing. Equal values may be shown once. Records with an inconclusive call do not appear. Activity calls are given as the source filed them. Calls follow the shape of the dose curve; as a rule, active = well fitted curve in the direction sought with a large enough effect; inconclusive = small, poorly fitted or top-dose-only effect, or another doubt; inactive = no such curve, though single readings can be large; an effect the other way counts as inactive or inconclusive.

Experiments:
CRL-7250 = normal cell line; experiment: Cytotoxic Profiling of Annotated Libraries Using Quantitative High-Throughput Screening (AID 1296008); conditions: Five cell lines viability, CellTiter-Glo ATP luminescence, 48-72 h; max response: active compounds read low; also: nearly all actives have a fitted effect of over 60% in size
Method in brief: (§1)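 Cytotoxicity was measured as CellTiter-Glo ATP luminescence, read after 10 min at room temperature. Compound treatment of the cells lasted 48 or 72 hr at 37 degrees Celsius in a qHTS format.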

HEK293 = experiment: as above; conditions: Five cell lines viability, CellTiter-Glo ATP luminescence, 48-72 h; max response: active compounds read low
Method in brief: as §1

HaCat [1] = experiment: as above; conditions: Five cell lines viability, CellTiter-Glo ATP luminescence, 48-72 h; max response: active compounds read low
Method in brief: as §1

NIH3T3 [2] = experiment: as above; conditions: Five cell lines viability, CellTiter-Glo ATP luminescence, 48-72 h; max response: active compounds read low
Method in brief: as §1

MKL-1 = experiment: qHTS assay to identify novel small-molecules to repurpose for Merkel cell carcinoma treatment (AID 1296009); conditions: MCC and control cell lines, CellTiter-Glo viability, 72 h; series mostly up to 46 µM; also: nearly all actives have a fitted effect of over 60% in size
Method in brief: (§2)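 After compound transfer in DMSO, plates were kept 72 hr at 37 degree celsius. Luminescent ATP signal from CellTiter-Glo served as viability measure, normalized against DMSO and no-cell controls.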

MKL-2 = experiment: as above; conditions: MCC and control cell lines, CellTiter-Glo viability, 72 h; series mostly up to 46 µM
Method in brief: as §2

UISO = experiment: as above; conditions: MCC and control cell lines, CellTiter-Glo viability, 72 h; series mostly up to 46 µM
Method in brief: as §2

WaGa = experiment: as above; conditions: MCC and control cell lines, CellTiter-Glo viability, 72 h; series mostly up to 46 µM
Method in brief: as §2

KB-3-1 = experiment: Cytotoxic Profiling of Annotated Libraries Using Quantitative High-Throughput Screening (AID 1296008); conditions: Five cell lines viability, CellTiter-Glo ATP luminescence, 48-72 h; max response: active compounds read low; also: nearly all actives have a fitted effect of over 60% in size
Method in brief: as §1

MCC-13 = experiment: qHTS assay to identify novel small-molecules to repurpose for Merkel cell carcinoma treatment (AID 1296009); conditions: MCC and control cell lines, CellTiter-Glo viability, 72 h; series mostly up to 46 µM; also: nearly all actives have a fitted effect of over 60% in size
Method in brief: as §2

C33A = experiment: Primary qHTS to identify gynecologic anti-cancer compounds using libraries of approved drugs and bioactive compounds (AID 1345084); conditions: Gynecologic cancer cell panel viability, ATPlite luminescence, 48 h; series mostly up to 57.5 µM; also: nearly all actives have a fitted effect of over 55% in size
Method in brief: (§3)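 Measured: luminescence after ATPlite addition (15 min, RT). Exposure: 48 h, 37 C, 5% CO2.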

CASKI = experiment: as above; conditions: Gynecologic cancer cell panel viability, ATPlite luminescence, 48 h; series mostly up to 57.5 µM
Method in brief: as §3

HeLa = experiment: as above; conditions: Gynecologic cancer cell panel viability, ATPlite luminescence, 48 h; series mostly up to 57.5 µM
Method in brief: as §3

Hek293T = experiment: as above; conditions: Gynecologic cancer cell panel viability, ATPlite luminescence, 48 h, control line for the selectivity index; series mostly up to 57.5 µM
Method in brief: as §3

MCC-26 = experiment: qHTS assay to identify novel small-molecules to repurpose for Merkel cell carcinoma treatment (AID 1296009); conditions: MCC and control cell lines, CellTiter-Glo viability, 72 h; series mostly up to 46 µM; also: nearly all actives have a fitted effect of over 60% in size
Method in brief: as §2

Es-2 = experiment: Primary qHTS to identify gynecologic anti-cancer compounds using libraries of approved drugs and bioactive compounds (AID 1345084); conditions: Gynecologic cancer cell panel viability, ATPlite luminescence, 48 h; series mostly up to 57.5 µM; also: nearly all actives have a fitted effect of over 55% in size
Method in brief: as §3

HACAT [3] = experiment: qHTS assay to identify novel small-molecules to repurpose for Merkel cell carcinoma treatment (AID 1296009); conditions: MCC and control cell lines, CellTiter-Glo viability, 72 h; series mostly up to 44.8 µM; also: nearly all actives have a fitted effect of over 60% in size
Method in brief: as §2

NIH3T3 [4] = experiment: as above; conditions: MCC and control cell lines, CellTiter-Glo viability, 72 h; at 44.8 µM (top of the series) unless noted
Method in brief: as §2

CAOV3 = experiment: Primary qHTS to identify gynecologic anti-cancer compounds using libraries of approved drugs and bioactive compounds (AID 1345084); conditions: Gynecologic cancer cell panel viability, ATPlite luminescence, 48 h; series mostly up to 57.5 µM; also: nearly all actives have a fitted effect of over 55% in size
Method in brief: as §3
% is scaled to controls: 0 for no effect and ±100 for the full control effect; potency is read from the fitted curve at half-maximal effect.

CC(C)C[C@H](NC(=O)CNC(=O)c1cc(Cl)ccc1Cl)B(O)O
active: Potency (CRL-7250) 1.48 µM | Potency (HEK293) 1.18 µM | Potency (HaCat [1]) 3.72 µM | Potency (NIH3T3 [2]) 0.662 µM | Potency (MKL-1) 0.743 µM | Potency (MKL-2) 0.264 µM | Potency (UISO) 0.59 µM | Potency (WaGa) 0.296 µM

NC(=O)c1cccc2cn(-c3ccc([C@@H]4CCCNC4)cc3)nc12
active: Potency (HEK293) 6.51 µM | Potency (MKL-1) 18.7 µM | Potency (WaGa) 10.5 µM
inactive: max response (CRL-7250) -21.5% and 4.62% | max response (KB-3-1) -3.07% and -13.7% | max response (NIH3T3 [2]) -38.6% and -0.532% | Potency (MCC-13) | Potency (C33A) | Potency (CASKI) | Potency (HeLa) | Potency (Hek293T)

Nc1ccc(C(=O)c2cc3c(ccc4ccccc43)[nH]2)cc1
inactive: max response (CRL-7250) -31% | Potency (MCC-26)
active: Potency (HEK293) 2.96 µM | Potency (KB-3-1) 4180 nM | Potency (WaGa) 8.33 µM

Cc1cnc(Nc2ccc(F)cc2Cl)nc1-c1c[nH]c(C(=O)N[C@H](CO)c2cccc(Cl)c2)c1
inactive: max response (HEK293) -111% | max response (HaCat [1]) -129%
active: Potency (CRL-7250) 18.7 µM and 20.6 µM | Potency (NIH3T3 [2]) 10.5 µM | Potency (MKL-2) 14.8 µM | Potency (UISO) 2.64 µM | Potency (CASKI) 25.1 µM | Potency (Es-2) 20 µM | Potency (HeLa) 31.6 µM

COc1cccc2c(NCc3ccccc3)nc(-n3c(N)nc4ccccc43)nc12
active: Potency (CRL-7250) 8.33 µM | Potency (HEK293) 7.43 µM and 11.6 µM | Potency (NIH3T3 [2]) 10.5 µM | Potency (MKL-1) 9.35 µM | Potency (MKL-2) 4.69 µM | Potency (UISO) 6.62 µM | Potency (WaGa) 9.35 µM | Potency (C33A) 28.2 µM | Potency (CASKI) 25.1 µM | Potency (HeLa) 25.1 µM
inactive: max response (KB-3-1) -11.5%

COc1cc(C(=O)N2CCC(N3CCN(C)CC3)CC2)ccc1Nc1ncc2c(n1)N(C)c1ccccc1C(=O)N2C
active: Potency (CRL-7250) 3.66 µM | Potency (HEK293) 11.8 µM and 9.2 µM | Potency (KB-3-1) 14.8 µM and 16.4 µM | Potency (NIH3T3 [2]) 13 µM | Potency (MKL-2) 2.35 µM | Potency (WaGa) 16.6 µM
inactive: Potency (MCC-13) | Potency (C33A) | Potency (Es-2) | Potency (Hek293T)

C[C@@]12O[C@@H](C[C@]1(O)CO)n1c3ccccc3c3c4c(c5c6ccccc6n2c5c31)CNC4=O
active: Potency (CRL-7250) 0.0833 µM | Potency (HEK293) 4.18 µM | Potency (KB-3-1) 372 nM | Potency (NIH3T3 [2]) 1.87 µM | Potency (MCC-26) 18.7 µM | Potency (MKL-1) 1.48 µM | Potency (MKL-2) 0.0526 µM | Potency (UISO) 1.66 µM | Potency (WaGa) 0.833 µM

CC(C)(C)c1cc(NC(=O)Nc2ccc(-c3cn4c(n3)sc3cc(OCCN5CCOCC5)ccc34)cc2)no1
inactive: max response (CRL-7250) -10.2% and -19.2% | outcome (HaCat [1]) | max response (KB-3-1) 4.76% and -14.7% | max response (NIH3T3 [2]) -25.4% | outcome (NIH3T3 [2]) | Potency (HACAT [3]) | Potency (MCC-13) | Potency (MCC-26) | Potency (MKL-1) | Potency (MKL-2) | outcome (NIH3T3 [4]) | Potency (UISO) | Potency (WaGa) | Potency (C33A) | Potency (CASKI) | Potency (Es-2) | Potency (HeLa) | Potency (Hek293T)

Cc1nc2cnc3ccc(C#Cc4cccnc4)cc3c2n1-c1ccc(C(C)(C)C#N)cc1
active: Potency (CRL-7250) 0.0469 µM | Potency (HaCat [1]) 1.18 µM | Potency (KB-3-1) 93.5 nM | Potency (NIH3T3 [2]) 0.148 µM

COc1cc(C)c(Sc2cnc(NC(=O)c3ccc(CNC(C)C(C)C)cc3)s2)cc1C(=O)N1CCN(C(C)=O)CC1 (stereo not given)
inactive: Potency (MKL-2) | Potency (C33A) | Potency (Es-2) | Potency (Hek293T)
active: Potency (CRL-7250) 23.5 µM | Potency (HEK293) 14.8 µM and 11.6 µM | Potency (HaCat [1]) 5.9 µM | Potency (NIH3T3 [2]) 13.2 µM and 13 µM | Potency (UISO) 18.7 µM

CCN1CCN(CC(=O)Nc2ccc(-c3cccc4c(=O)cc(N5CCOCC5)oc34)c3sc4ccccc4c23)CC1
active: Potency (CRL-7250) 2.35 µM | Potency (HEK293) 1.18 µM | Potency (HaCat [1]) 0.935 µM | Potency (NIH3T3 [2]) 1.05 µM

Cc1[nH]c2ccccc2c1CCNCc1ccc(C=CC(=O)NO)cc1
active: Potency (CRL-7250) 1.05 µM | Potency (HEK293) 0.418 µM | Potency (KB-3-1) 148 nM | Potency (NIH3T3 [2]) 0.743 µM | Potency (MCC-13) 0.833 µM | Potency (MCC-26) 0.935 µM | Potency (MKL-1) 0.332 µM | Potency (MKL-2) 0.0469 µM | Potency (UISO) 0.526 µM | Potency (WaGa) 0.059 µM

Cc1cn2cc(C(=O)N(C)CCO)cc(N[C@@H]3CCOc4cccc(C)c43)c2n1
inactive: max response (CRL-7250) -0.414% and 0.78% | outcome (HaCat [1]) | max response (KB-3-1) -1.9% | outcome (KB-3-1) | outcome (NIH3T3 [2]) | Potency (HACAT [3]) | Potency (MCC-13) | Potency (MKL-1) | Potency (MKL-2) | outcome (NIH3T3 [4]) | Potency (WaGa) | Potency (C33A) | Potency (CAOV3) | Potency (CASKI) | Potency (Es-2) | Potency (HeLa) | Potency (Hek293T)
